13 molecules from PubChem BioAssay can be followed below.

The nature of assay [1]: compounds altering circadian rhythm period length – cell-based, LOPAC library, luminescence reporter (AID 2774).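 Further: values are relative to mean of DMSO wells on each plate.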 Conditions: circadian reporter cells, at 7 µM, actives lie on both sides.
Assay [2] has as its system Hepatitis C virus NS3 helicase. Nature of the assay: blockers of NS3h binding to ssDNA – biochemical, fluorescence polarization, LOPAC1280 library, primary screen (AID 687035; in the data active means inhibition above about 37%). Conditions: Purified HCV NS3 helicase, Cy5-dT15 ssDNA binding fluorescence polarization; stronger effect = higher value; concentration not given here.
A short description of assay [3]: compounds altering Cy5-DNA-NS3h complex signal – biochemical, LOPAC1280, artefact control for HCV NS3 helicase inhibitor project (AID 687037). Conditions: Cy5-DNA-NS3h complex fluorescence interference counterscreen. Background: A counterscreen serves to expose hits that act by an unwanted route or on another target.
Assay [4] has as its system Aerobactin synthetase IucA (Klebsiella pneumoniae). Nature of the assay: inhibition of K. pneumoniae IucA enzyme – biochemical, Tocris library, absorbance (AID 1345561).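 Further: 100% = enzyme without compound and 0% = no enzyme.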 Conditions: purified IucA enzyme assay, absorbance (OD) read-out; stronger effect = lower value;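 tested at 8 µM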.
The nature of assay [5]: viability loss with induced miR-34 in A549 – imaging, A549 dox-inducible miR-34, nuclei and caspase counts, primary screen (AID 1347080;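 active means compounds whose cell count with miR-34 switched on is under 0.7 times the count with it off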). To be noted: A549 miR-34 inducible, Hoechst nuclei count, 48 h.
Assay [6] can be described thus: blockers of cellular phospholipid synthesis – cell-based, LOPAC library, screen 4, primary screen (AID 1347384). To be noted: animal cells, phospholipid biosynthesis inhibition screen; at 10 µM.
Assay [7] in a line: galactose survival enhancers in mitochondrial complex I cybrids – cell-based, galactose medium, ATP luminescence, primary screen (AID 1645843;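 active means z-score of at least 1.8 in each of two replicates, scored against plate mean and spread of sample wells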;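 further: positive z means more ATP and so rescue of galactose-driven cybrid death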). Conditions: complex I mutant cybrid cells, 72 h, stronger effect = higher value.
[8] abbreviates: stronger effect = lower value, cell number ratio, induced over uninduced.
[9] abbreviates: measured here: relative caspase fold change +Dox/-Dox.
The mark [10] stands for this setting: measured here: total cells with miR-34 induction, stronger effect = lower value.
Where [11] appears, read: measured here: total cells without miR-34 induction.

Structures are written as SMILES. Where “and” joins values, the source holds several entries; their conditions need not be identical. Identical values can stand only once. Calls of active or inactive are those of the source. Unless noted, how the calls were made is not given here.

Take `NC[C@@H]1O[C@H](C23CC4CC(CC(C4)C2)C3)Cc2c1ccc(O)c2O`: in assay [1], the period change was 0.01 h (inactive). For the same molecule, the inhibition (as a rule, the drop in the measured response relative to a control, in per cent) in assay [2] is -3% (inactive). The fluorescence ratio (interference) in assay [3] is 0.9 (inactive). For the same molecule, the remaining activity (commonly the signal under treatment as a percentage of the control signal) in assay [4] is 123% (inactive). The fold change in assay [5] (setting [8]) is 1.09 (inactive) and 0.908 (inactive); in assay [5] (setting [9]) it was 1.75 and 0.979. Further, the cell count in assay [5] (setting [10]) was 4260 and 7980; in assay [5] (setting [11]), 3890 and 8790. The molecule was classed as inactive in assay [6]. For the same molecule, in assay [7], the z-score is -1.5 (inactive) and -0.775 (inactive).
For `CC(C)(C)NCC(O)COc1cccc2[nH]c(=O)[nH]c12` (stereo not given), the period change in assay [1] was -0.075 h (inactive). Also, the inhibition in assay [2] was -3% (inactive). Moreover, in assay [3], the fluorescence ratio (interference) is 1 (inactive). The remaining activity in assay [4] was 89.1% (inactive). Moreover, the fold change was 0.952 (inactive) and 0.913 (inactive) in assay [5] (setting [8]); 1.58 and 1.07 in assay [5] (setting [9]). Moreover, the cell count in assay [5] (setting [10]) is 9940 and 8700; in assay [5] (setting [11]), 10400 and 9520. For the same molecule, in assay [6], the outcome was inactive. The z-score in assay [7] is 0.24 (inactive) and 0.505 (inactive).
As for `NC(N)=NC(N)=Nc1cccc(Cl)c1`, the period change in assay [1] is 0.15 h (inactive). The inhibition in assay [2] was -4% (inactive). Besides, the fluorescence ratio (interference) in assay [3] is 1 (inactive). The remaining activity in assay [4] was 77.4% (inactive). Besides, the fold change is 0.947 (inactive) and 0.85 (inactive) in assay [5] (setting [8]); 1.12 and 1.01 in assay [5] (setting [9]). For the same molecule, the cell count in assay [5] (setting [10]) was 10300 and 7530; in assay [5] (setting [11]) it was 10900 and 8860. For the same molecule, the call in assay [6] was inactive. The z-score in assay [7] was -0.165 (inactive) and -0.935 (inactive).
As to `Cc1nc2c(OCc3ccccc3)cccn2c1CC#N`, the period change in assay [1] is -0.02 h (inactive). The inhibition in assay [2] is 1% (inactive). For the same molecule, in assay [3], the fluorescence ratio (interference) was 1 (inactive). In assay [4], the remaining activity was 113% (inactive). In addition, the fold change in assay [5] (setting [8]) is 1.04 (inactive) and 0.99 (inactive); in assay [5] (setting [9]) it was 1.18 and 1.15. In addition, the cell count in assay [5] (setting [10]) was 9420 and 8410; in assay [5] (setting [11]) it was 9080 and 8490. For the same molecule, in assay [6], the result was inactive. In addition, the z-score in assay [7] was 1.07 (inactive) and 2.13 (inactive).
`CC(C)(CO)Cc1cc(C(C)(C)C)c(O)c(C(C)(C)C)c1`: in assay [1], the period change is 0.05 h (inactive). Besides, in assay [2], the inhibition is 0% (inactive). Besides, the fluorescence ratio (interference) in assay [3] was 1 (inactive). Besides, the remaining activity in assay [4] was 101% (inactive). Also, the fold change was 1.04 (inactive) and 0.971 (inactive) in assay [5] (setting [8]); 1.88 and 0.81 in assay [5] (setting [9]). For the same molecule, the cell count is 7090 and 8690 in assay [5] (setting [10]); 6800 and 8950 in assay [5] (setting [11]). Further, the result in assay [6] was inactive. Further, the z-score in assay [7] was -1.4 (inactive) and -0.73 (inactive).
Consider `O=c1onc2cnc3ccccc3n12`, for which the period change in assay [1] was 0.13 h (inactive). In addition, in assay [2], the inhibition was 0% (inactive). In assay [3], the fluorescence ratio (interference) is 1 (inactive). Moreover, the remaining activity in assay [4] was 108% (inactive). Moreover, the fold change in assay [5] (setting [8]) was 1.09 (inactive) and 0.945 (inactive) and 0.946 (inactive); in assay [5] (setting [9]), 1.29 and 1.08 and 0.805. The cell count in assay [5] (setting [10]) was 8010 and 5220 and 7630; in assay [5] (setting [11]) it was 7350 and 5530 and 8060. In addition, the result in assay [6] was inactive. In assay [7], the z-score is 0.125 (inactive) and 0.635 (inactive).
In the case of `CN=c1nc(-c2ccccc2)n(-c2ccccc2)s1`, the period change in assay [1] is -0.055 h (inactive). The inhibition in assay [2] is 8% (inactive). For the same molecule, the fluorescence ratio (interference) in assay [3] is 1 (inactive). The remaining activity in assay [4] was 118% (inactive). Moreover, the fold change was 0.91 (inactive) and 0.922 (inactive) in assay [5] (setting [8]); 1.06 and 0.764 in assay [5] (setting [9]). In addition, the cell count in assay [5] (setting [10]) was 3550 and 4090; in assay [5] (setting [11]), 3900 and 4440. Besides, the result in assay [6] was inactive. In addition, the z-score in assay [7] was -1.38 (inactive) and -0.73 (inactive).
Regarding `N[C@@H](CS(=O)O)C(=O)O`, the period change in assay [1] is 0.04 h (inactive). Moreover, in assay [2], the inhibition is -5% (inactive). Besides, in assay [3], the fluorescence ratio (interference) was 0.9 (inactive). The remaining activity in assay [4] was 124% (inactive). In addition, the fold change in assay [5] (setting [8]) was 1.01 (inactive) and 0.998 (inactive); in assay [5] (setting [9]), 1.54 and 0.698. Moreover, the cell count was 10700 and 8340 in assay [5] (setting [10]); 10600 and 8360 in assay [5] (setting [11]). Further, in assay [6], the result was inactive. Besides, the z-score in assay [7] is 0.58 (inactive) and 0.25 (inactive).
Consider `C[C@@H](CN1CCC(Cc2ccccc2)CC1)[C@@H](O)c1ccc(O)cc1`, for which the period change in assay [1] was 0.12 h (inactive). In addition, the inhibition in assay [2] was -3% (inactive). For the same molecule, the fluorescence ratio (interference) in assay [3] is 1 (inactive). Besides, the remaining activity in assay [4] is 113% (inactive). For the same molecule, the fold change in assay [5] (setting [8]) was 0.971 (inactive) and 0.906 (inactive); in assay [5] (setting [9]), 0.907 and 0.699. For the same molecule, the cell count in assay [5] (setting [10]) is 9590 and 8970; in assay [5] (setting [11]), 9880 and 9910. In addition, the outcome in assay [6] was inactive. Moreover, in assay [7], the z-score was -1.21 (inactive) and -0.605 (inactive).
Take `CCCc1c(-c2ccc(O)cc2)nn(-c2ccc(O)cc2)c1-c1ccc(O)cc1`: the period change in assay [1] is 0.165 h (inactive). For the same molecule, the inhibition in assay [2] is -1% (inactive). In addition, in assay [3], the fluorescence ratio (interference) was 1 (inactive). Moreover, the remaining activity in assay [4] is 109% (inactive). Moreover, the fold change in assay [5] (setting [8]) was 1.09 (inactive) and 0.887 (inactive) and 1.03 (inactive); in assay [5] (setting [9]), 1.1 and 0.322 and 0.755. Besides, the cell count was 8030 and 5050 and 7250 in assay [5] (setting [10]); 7380 and 5690 and 7020 in assay [5] (setting [11]). For the same molecule, the outcome in assay [6] was inactive. Also, the z-score in assay [7] was 1.27 (inactive) and 1.6 (inactive).
For `CC(C)NC[C@H](O)COc1cccc2[nH]ccc12`, the period change in assay [1] is 0.125 h (inactive). Besides, the inhibition in assay [2] was -2% (inactive). Further, the fluorescence ratio (interference) in assay [3] was 1 (inactive). Further, the remaining activity in assay [4] is 102% (inactive). Moreover, the fold change was 0.97 (inactive) and 0.927 (inactive) in assay [5] (setting [8]); 1.45 and 1.12 in assay [5] (setting [9]). The cell count in assay [5] (setting [10]) was 9970 and 8970; in assay [5] (setting [11]) it was 10300 and 9670. The result in assay [6] was inactive. Moreover, the z-score in assay [7] was -0.095 (inactive) and -0.03 (inactive).
Consider `N#Cc1cc2nc(O)c(O)nc2cc1[N+](=O)[O-]`, for which the period change in assay [1] was 0.03 h (inactive). For the same molecule, the inhibition in assay [2] was -1% (inactive). The fluorescence ratio (interference) in assay [3] was 1 (inactive). Besides, the remaining activity in assay [4] is 114% (inactive). Besides, the fold change in assay [5] (setting [8]) was 1.02 (inactive) and 0.856 (inactive); in assay [5] (setting [9]), 1.08 and 1.89. Also, the cell count is 9680 and 8420 in assay [5] (setting [10]); 9500 and 9840 in assay [5] (setting [11]). In addition, in assay [6], the molecule was classed as inactive. Also, the z-score in assay [7] was 0.385 (inactive) and 0.185 (inactive).
For the molecule `NC(=O)CNCCC(c1ccccc1)c1ccccc1`, the period change in assay [1] is -0.275 h (inactive). In addition, in assay [2], the inhibition was 0% (inactive). In addition, in assay [3], the fluorescence ratio (interference) was 1.1 (inactive). The remaining activity in assay [4] is 72.6% (inactive). Besides, the fold change in assay [5] (setting [8]) was 0.993 (inactive) and 0.866 (inactive); in assay [5] (setting [9]), 1.46 and 1.33. Moreover, the cell count was 9880 and 8250 in assay [5] (setting [10]); 9950 and 9520 in assay [5] (setting [11]). In addition, in assay [6], the result was inactive. The z-score in assay [7] is -0.185 (inactive) and 0.085 (inactive).
